This note sets out measurements from PubChem BioAssay (NCATS).

Experiment [1] is described as follows: qHTS assay for environmental chemicals that activate the Aryl hydrocarbon Receptor (AhR) signaling pathway (AID 651777). Further: % of control where 0% means no effect; nearly all actives have a fitted effect of over 15% in size. Conditions: 1A2-DRE human hepatoma cells, luciferase, 24 h; stronger effect = higher value. The gist of the method:
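Quantitative HTS in stably transfected human liver-derived cells whose luciferase gene sits downstream of the CYP1A2 promoter and dioxin response element. After 24 hr exposure at 37 C, One-Glo luminescence was measured.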

Experiment [2] concerns the target Peroxisome proliferator-activated receptor alpha (Homo sapiens) (UniProt Q07869). Briefly: qHTS assay for small molecule agonists of the peroxisome proliferator-activated receptor alpha (PPARalpha) signaling pathway (AID 651778). Further: % of control where 0% means no effect. As to conditions: PathHunter PPARalpha complementation, chemiluminescence, 6 h; stronger effect = higher value. The gist of the method: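 Chemiluminescence from complemented enzyme reported PPARalpha activation in cells after 6 hr of compound treatment at 37 C. The detection reagent was incubated for 60 min at room temperature, and compounds were scored as agonists.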
A general note: In qHTS, concentration-response curves come from the screen itself.

Experiment [3] in a line: qHTS assay for small molecule agonists of the antioxidant response element (ARE) signaling pathway measured by Nrf2-dependant transcriptional activity (AID 720636; active means well fitted curve in the direction sought with a large enough effect in the repeat runs; an effect the other way counts as inactive or inconclusive; further: % of control where 0% means no effect). Conditions: ARE-luc HepG2, Nrf2 luciferase reporter, 16 h; series mostly up to 92.4 µM. The gist of the method:
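Quantitative HTS format in HepG2 cells stably expressing an ARE-luciferase reporter; 16 hr compound treatment at 37 C, luciferase signal detected with ONE-Glo.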

Experiment [4] in a line: qHTS assay for small molecule agonists of the antioxidant response element (ARE) signaling pathway measured by Nrf2-dependant transcriptional activity - cell viability counter screen (AID 720653; active means well fitted curve in the direction sought with a large enough effect in the repeat runs; an effect the other way counts as inactive or inconclusive; further: potency means the concentration at half of the fitted maximal effect; on max response: on the % scale 0 is the no-effect control and ±100 the full control effect). As to conditions: ARE-bla HepG2 viability, CellTiter-Glo ATP luminescence, 16 h; max response: stronger effect = lower value. The gist of the method:
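Cytotoxicity counter screen: intracellular ATP quantified by CellTiter-Glo luminescence in the same ARE-bla HepG2 plates, after 16 h compound exposure and a 2 h beta-lactamase substrate step.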

The target of experiment [5] is Nuclear receptor ROR-gamma (Homo sapiens) (UniProt P51449). The experiment is described as follows: qHTS assay for small molecule antagonists of the retinoid-related orphan receptor gamma (ROR-gamma) signaling pathway (AID 651802). Further: nearly all actives have a fitted effect of over 60% in size. Further: potency means the concentration at half of the fitted maximal effect. Conditions: ROR-gamma antagonist cell reporter assay; series mostly up to 92.2 µM. The gist of the method: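 CHO, TET-inducible ROR + RORE-LUC reporter, 1536-well qHTS. Compound pinned, doxycycline added, 16hr 37C/5% CO2. ONE-Glo, 30 min RT, luminescence; signal drop scored as antagonism.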

The nature of experiment [6]: qHTS assay for small molecule antagonists of the retinoid-related orphan receptor gamma (ROR-gamma) signaling pathway - cell viability counter screen (AID 720652; active means well fitted curve in the direction sought with a large enough effect in the repeat runs; an effect the other way counts as inactive or inconclusive;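 further: compound exposure lasted 16 hr before ATP read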; further: potency means the concentration at half of the fitted maximal effect). As to conditions: RORgamma reporter cell line viability counter screen; series mostly up to 92.2 µM. The gist of the method: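 Luminescence from CellTiter-Glo after 30 min at room temperature reported cellular ATP as the cytotoxicity measure. Cells were the CHO reporter line with doxycycline-induced ROR-gamma expression, exposed to compound for 16 hr at 37 C.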

Experiment [7] in a line: qHTS Assay for Identifying Gametocytocidal Compounds (AID 743244).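 Further: on the % scale 0 is the no-effect control and ±100 the full control effect; actives lower the fluorescent signal which means gametocytes are killed.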 As to conditions: P. falciparum 3D7 stage III-V gametocytes, alamarBlue, 72 h; max response: stronger effect = lower value. The gist of the method: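 Stage III–V gametocytes of P. falciparum 3D7 were seeded at 20,000 cells/well onto pre-dispensed compounds. After 72 h, 37 °C, 5% CO2, alamarBlue was added for another 24 h.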

A short description of experiment [8]: qHTS assay to identify small molecules that stimulate interleukin-8 (IL-8) secretion (AID 651758; active means well fitted activation curve with a large enough effect in the signal ratio; the % refers to the signal ratio; further: 0% is about no effect). As to conditions: HTRF ratio (665/615); series mostly up to 92.2 µM. The gist of the method: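 Secreted IL-8 measured by TR-FRET sandwich (cryptate and XL665 antibodies) from THP-1 cells exposed to compound overnight (16 hrs, 37 C).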
Experiment [9] can be described thus: qHTS for Inhibitors of Ubiquitin-specific Protease USP2a Using CHOP2 as the Reporter: K633 Counterscreen (AID 652168). Further: % of control where 0% means no effect. Conditions: No-enzyme DiUb K48 IQF substrate fluorescence interference, kinetic; series mostly up to 57.5 µM. The gist of the method: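 Cell-free interference counterscreen without USP2a: compounds pinned into enzyme-free buffer (20 mM Tris pH 8, 2 mM beta-mercaptoethanol, 0.05% Chaps), then DiUb K48-4IQF substrate added (100 nM stock); fluorescence read kinetically, Ex 525/Em 598.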

A short description of experiment [10]: qHTS for Inhibitors of Ubiquitin-specific Protease USP2a Using CHOP2 as the Reporter: Cytotox Assay (AID 652170).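 Further: plate controls were DMSO-treated cells for no effect and wells without cells for full effect; nearly all actives have a fitted effect of over 70% in size.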 As to conditions: HCT116 viability, CellTiter-Glo luminescence, 72 h; series mostly up to 46.1 µM. The gist of the method:
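HCT116 human colon cancer cells, 600 per well in DMEM with 10% FBS, exposed to compounds for 72 hr at 37 deg C. ATP measured by CellTiter-Glo luminescence, normalized to DMSO cells and no-cell background.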

For experiment [11], the target named is Ubiquitin carboxyl-terminal hydrolase 2 (Homo sapiens) (UniProt O75604). Briefly: qHTS for Inhibitors of Ubiquitin-specific Protease USP2a Using CHOP2 as the Reporter: K484 Substrate (AID 652173).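 Further: cleavage of internally quenched K48 di-ubiquitin substrate measured as rising fluorescence over time; nearly all actives have a fitted effect of over 70% in size.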 Conditions: USP2 cleavage of DiUb K48 IQF substrate, fluorescence; series mostly up to 57.5 µM. The gist of the method:
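USP2 (dispensed at 5 nM) was pinned with compounds, then DiUb K48 internally quenched fluorescent substrate (dispensed at 100 nM) was added. The buffer was 20 mM Tris pH 8, 2 mM beta-mercaptoethanol and 0.05% CHAPS. Cleavage was read kinetically as rising fluorescence, Ex 525/Em 598.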

Several values for one entry are separate records, joined by “and”; a condition that tells them apart may be missing. Equal entries are not always repeated. Values without a mark were called inactive. Inconclusive results are not listed. Activity calls are given as the source filed them. Unless noted, the call rests on the fitted dose curve; in most records, active means well fitted curve in the direction sought with a large enough effect; inconclusive means small, poorly fitted or top-dose-only effect, or another doubt; inactive means no such curve, though single readings can be large; an effect the other way counts as inactive or inconclusive.

Sequence of Peroxisome proliferator-activated receptor alpha (Homo sapiens) (Q07869 whole entry, looked up): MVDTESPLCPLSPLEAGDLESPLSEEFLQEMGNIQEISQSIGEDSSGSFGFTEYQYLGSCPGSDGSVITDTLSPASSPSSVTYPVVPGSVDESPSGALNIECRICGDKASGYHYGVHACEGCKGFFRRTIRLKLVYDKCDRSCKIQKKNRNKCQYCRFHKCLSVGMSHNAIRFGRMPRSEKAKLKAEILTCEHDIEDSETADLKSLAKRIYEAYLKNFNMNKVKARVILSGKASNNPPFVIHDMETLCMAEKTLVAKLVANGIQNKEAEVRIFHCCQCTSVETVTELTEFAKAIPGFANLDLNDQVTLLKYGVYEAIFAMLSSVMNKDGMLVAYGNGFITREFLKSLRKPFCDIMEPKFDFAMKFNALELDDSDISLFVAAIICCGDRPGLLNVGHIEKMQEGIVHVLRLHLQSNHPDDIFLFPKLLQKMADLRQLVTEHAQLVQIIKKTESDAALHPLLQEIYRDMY
Sequence of Nuclear receptor ROR-gamma (Homo sapiens) (P51449 whole entry, looked up): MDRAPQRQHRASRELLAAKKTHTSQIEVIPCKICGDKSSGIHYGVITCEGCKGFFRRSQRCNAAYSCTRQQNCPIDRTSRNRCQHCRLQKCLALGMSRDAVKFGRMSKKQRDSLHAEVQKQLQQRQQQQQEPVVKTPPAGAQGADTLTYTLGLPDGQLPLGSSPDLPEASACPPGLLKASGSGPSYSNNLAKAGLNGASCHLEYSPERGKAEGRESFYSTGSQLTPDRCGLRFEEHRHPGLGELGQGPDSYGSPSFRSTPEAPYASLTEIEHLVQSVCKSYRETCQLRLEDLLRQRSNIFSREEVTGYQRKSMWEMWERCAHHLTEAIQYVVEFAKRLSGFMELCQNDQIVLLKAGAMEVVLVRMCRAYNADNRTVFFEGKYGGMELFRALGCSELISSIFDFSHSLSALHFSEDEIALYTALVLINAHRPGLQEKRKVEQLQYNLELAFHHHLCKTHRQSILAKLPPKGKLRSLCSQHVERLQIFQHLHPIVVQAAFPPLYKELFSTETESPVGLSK
Sequence of Ubiquitin carboxyl-terminal hydrolase 2 (Homo sapiens) (O75604 whole entry, looked up): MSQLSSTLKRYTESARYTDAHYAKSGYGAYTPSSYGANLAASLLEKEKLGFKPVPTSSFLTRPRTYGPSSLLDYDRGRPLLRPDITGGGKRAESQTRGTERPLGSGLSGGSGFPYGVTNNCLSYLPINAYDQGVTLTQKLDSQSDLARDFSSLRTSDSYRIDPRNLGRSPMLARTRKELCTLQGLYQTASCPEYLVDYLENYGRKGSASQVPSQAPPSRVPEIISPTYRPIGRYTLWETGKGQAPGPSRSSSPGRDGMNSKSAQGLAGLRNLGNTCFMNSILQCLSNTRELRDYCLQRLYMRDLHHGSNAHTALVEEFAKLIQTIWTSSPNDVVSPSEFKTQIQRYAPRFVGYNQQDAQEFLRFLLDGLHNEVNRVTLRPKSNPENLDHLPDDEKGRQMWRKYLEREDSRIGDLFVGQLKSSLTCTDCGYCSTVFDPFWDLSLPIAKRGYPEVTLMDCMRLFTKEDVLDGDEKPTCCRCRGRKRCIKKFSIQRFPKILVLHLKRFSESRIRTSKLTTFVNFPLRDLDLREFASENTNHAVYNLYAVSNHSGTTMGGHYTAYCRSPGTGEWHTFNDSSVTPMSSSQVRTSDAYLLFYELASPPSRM

For `O=S(=O)(O)NC1CCCCC1`, the activation in experiment [1] is 1.78%. In addition, the results for the max response in experiment [2] and in experiment [4] were -1.02% and 2.33%, respectively. The molecule was classed as inactive in [3].
Take `O=C1O[C@H]([C@@H](O)CO)C(O)=C1O`: the activation in experiment [1] is 0.758% and 0.0107%. For the same molecule, the max response in experiment [2] is -1.42% and -0.305%; in experiment [4] it was 26.8% and 1.51%; in [7] it was -4.25% and 24.7%. Moreover, the Potency result in experiment [5] and in experiment [6] was “inactive” each time. The outcome in [3] was inactive.
For `CCCCCCCCCCCCOS(=O)(=O)O`, the outcome in [8] and in experiment [3] was inactive. For the same molecule, the activation in experiment [1] was 1.08% [middle of 4 runs]. Further, the max response in experiment [2] was 11.8% and 23.9% and 3.99%; in experiment [4] it was -1.36% [middle of 4 runs]; in [7] it was 14.3%. For the same molecule, the Potency result in experiment [5] and in experiment [6] was “inactive” each time.
For `Nc1ccc(S(=O)(=O)Nc2nccs2)cc1`, in experiment [1], the activation is -0.168%. Further, the max response was -1.3% in [2], -8.72% in experiment [4] and 3.15% in [7]. For the same molecule, the molecule was called inactive in experiment [9], in [10], in experiment [11] and in [3]. Moreover, in experiment [6], the Potency result was “inactive”.
As to `CC(O)CN(CCN(CC(C)O)CC(C)O)CC(C)O` (stereo not drawn), in [1], the activation was 0.546%. In addition, the results for the max response in [2], in experiment [4] and in experiment [7] were -1.89%, -0.296% and 3.97%, respectively. In experiment [3], the molecule was called inactive.
Take `CCCCC(CC)COC(=O)c1ccccc1O` (stereo not drawn): the activation in [1] was -0.423%. Also, the figures for the max response in experiment [2], in [4] and in experiment [7] were 0.691%, -10.2% and 10.2%, respectively. For the same molecule, the result in experiment [3] was inactive.
Consider `CCOC(=O)c1ccc(O)cc1`, for which the activation in experiment [1] was 6.21%. The figures for the max response in [2], in experiment [4] and in experiment [7] were -1.04%, -0.862% and 10.3%, respectively.
Consider `Cc1c(O)cccc1C(=O)N[C@@H](CSc1ccccc1)[C@H](O)CN1C[C@H]2CCCC[C@H]2C[C@H]1C(=O)NC(C)(C)C`, for which the activation in experiment [1] is -9.16%. Besides, the figures for the max response in experiment [2] and in experiment [7] were -6.84% and 0.0084%, respectively. The Potency in experiment [5] was 8.41 µM (active); in experiment [6], 66.8 µM (active); in experiment [4] it was 44.7 µM (active). Moreover, the result in experiment [3] was inactive.
Consider `CC1(C)[C@@H]2CC[C@@]1(C)C(=O)C2`, for which the activation in experiment [1] is 1.1%. The max response was 1.14% in experiment [2], -10.3% in experiment [4] and -6.95% in [7]. For the same molecule, the Potency result in experiment [5] and in [6] was “inactive” throughout. The molecule was classed as inactive in experiment [3].
Turning to `NCCNCCNCCN`, the outcome in experiment [8] and in experiment [3] was inactive. Besides, the max response in experiment [2] is -1.93%; in experiment [4] it was -12.2%; in [7], -8.14%. Besides, the Potency result in [5] and in experiment [6] was “inactive” each time.
For `NC(=O)N/N=C/c1ccc([N+](=O)[O-])o1`, in experiment [8], the outcome was inactive. Moreover, the activation in experiment [1] is 5.25% and 3.59%. For the same molecule, the max response in experiment [2] is 0.128% and 1.29%; in [4], -20.9%. The Potency result in [6] was “inactive”.
